Our source for the Percent Effect values is ChEMBL document CHEMBL3988442, “University of Dundee, Small-Polar-MMV Screening Library” (2021).

Holding throughout (parameters): scale not given: direction of the effect not stated beside the values
Test [1] deals with Protein translocase subunit SecA (Escherichia coli (strain K12)) (UniProt P10408). The test is described as follows: Assay to Identify E. coli SecA ATPase Inhibitors. The test is classed as functional. To be noted: 30 µM.
The target of test [2] is T1, Ubiquitin-activating enzyme e1, putative (Leishmania donovani (strain BPK282A1)) (UniProt E9BSI1).
T1 sequence (whole entry): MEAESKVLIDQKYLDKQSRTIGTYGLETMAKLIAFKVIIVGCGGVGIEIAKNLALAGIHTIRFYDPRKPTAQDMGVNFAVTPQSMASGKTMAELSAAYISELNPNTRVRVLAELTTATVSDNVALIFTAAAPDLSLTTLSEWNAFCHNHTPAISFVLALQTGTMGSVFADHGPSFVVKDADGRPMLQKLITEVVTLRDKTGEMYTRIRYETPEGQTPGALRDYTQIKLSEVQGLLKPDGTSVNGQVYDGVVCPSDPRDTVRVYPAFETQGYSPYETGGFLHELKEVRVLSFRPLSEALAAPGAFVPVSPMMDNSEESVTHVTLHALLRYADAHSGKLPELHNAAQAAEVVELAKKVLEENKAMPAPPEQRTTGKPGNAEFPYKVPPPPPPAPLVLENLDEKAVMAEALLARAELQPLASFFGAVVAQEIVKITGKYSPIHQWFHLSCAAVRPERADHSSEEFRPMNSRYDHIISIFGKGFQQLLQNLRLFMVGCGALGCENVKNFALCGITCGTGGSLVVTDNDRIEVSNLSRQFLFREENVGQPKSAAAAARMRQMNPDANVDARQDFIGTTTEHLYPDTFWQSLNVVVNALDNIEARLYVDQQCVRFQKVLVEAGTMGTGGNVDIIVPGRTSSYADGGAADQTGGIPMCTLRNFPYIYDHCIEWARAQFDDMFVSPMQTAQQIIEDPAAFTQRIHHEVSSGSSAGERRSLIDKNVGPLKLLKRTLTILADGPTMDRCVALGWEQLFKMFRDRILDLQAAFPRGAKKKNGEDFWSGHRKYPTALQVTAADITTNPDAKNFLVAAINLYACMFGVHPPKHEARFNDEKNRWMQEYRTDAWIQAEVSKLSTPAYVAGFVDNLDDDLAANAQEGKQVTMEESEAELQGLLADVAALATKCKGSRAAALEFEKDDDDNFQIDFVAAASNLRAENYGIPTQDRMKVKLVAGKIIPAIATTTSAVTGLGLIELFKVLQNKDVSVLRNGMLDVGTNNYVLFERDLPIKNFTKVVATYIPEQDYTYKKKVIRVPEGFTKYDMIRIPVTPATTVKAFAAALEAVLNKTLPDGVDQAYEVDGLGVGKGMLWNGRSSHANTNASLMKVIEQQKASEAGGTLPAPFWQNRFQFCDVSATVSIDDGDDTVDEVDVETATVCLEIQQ
The test is described as follows: Leishmania donovani Ubiquitin Activating Enzyme (LdE1). It counts as functional. As to conditions: 30 µM.

For test [3], the target named is AMP-activated protein kinase, AMPK (Homo sapiens) (UniProt P54646+O43741+P54619+Q9UGJ0+Q9Y478+Q13131+Q9UGI9). Nature of the test: AMP-dependent Kinase enzyme assay. An in vitro enzyme assay that detects ADP turnover that is directly proportional to AMPK activity. This uses naive AMPK that is activated during the assay with MK-8722. The test is classed as functional. As to conditions: 30 µM.

For test [4], the target named is Sialic acid-binding Ig-like lectin 9 (Homo sapiens) (UniProt Q9Y336). Nature of the test: Hs-Siglec9 ALPHAscreen SOP 20170721. As to conditions: 10 µM.
The next test relates to Trypanosoma cruzi. Nature of the test: Trypanosoma cruzi phosphomannomutase and mannose-1-phosphate guanylyltransferase assay. It counts as functional. As to conditions: 10 µM.
In test [5] the target is T2, Arginase-2, mitochondrial (Homo sapiens) (UniProt P78540).
T2 sequence (whole entry): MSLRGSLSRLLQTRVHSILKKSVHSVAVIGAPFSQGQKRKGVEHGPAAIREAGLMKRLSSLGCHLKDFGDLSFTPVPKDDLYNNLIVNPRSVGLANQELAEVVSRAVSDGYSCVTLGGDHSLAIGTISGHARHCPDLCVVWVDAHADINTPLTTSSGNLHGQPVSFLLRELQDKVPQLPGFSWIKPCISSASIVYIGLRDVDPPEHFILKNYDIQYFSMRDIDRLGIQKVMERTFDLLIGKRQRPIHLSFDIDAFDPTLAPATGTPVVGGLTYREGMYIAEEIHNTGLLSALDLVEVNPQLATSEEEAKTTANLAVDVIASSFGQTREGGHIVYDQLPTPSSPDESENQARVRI
Nature of the test: in vitro enzyme assay to detect the production of urea directly proportional to the activity of Arginase II. Note: in the data most compounds retested in dose-response had high values. As to conditions: 33.3 µM. The test is classed as functional.

Test [6] deals with T3, Proteasome subunit beta (Trypanosoma cruzi) (UniProt O96673).
T3 sequence (whole entry): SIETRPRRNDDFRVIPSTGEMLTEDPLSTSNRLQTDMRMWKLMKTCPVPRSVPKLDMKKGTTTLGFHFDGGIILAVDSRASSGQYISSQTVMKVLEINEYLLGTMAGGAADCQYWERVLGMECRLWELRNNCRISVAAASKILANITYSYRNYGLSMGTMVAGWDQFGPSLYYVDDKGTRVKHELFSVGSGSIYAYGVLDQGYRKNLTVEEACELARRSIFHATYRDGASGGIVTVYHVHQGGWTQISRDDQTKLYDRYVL
Nature of the test: Trypanosoma cruzi proteasome chymotrypsin-like activity (TcProtChymo) assay. Note: in the data most compounds retested in dose-response had high values. The test is classed as functional. As to conditions: 9.37 µM.

For another test, the species on record is Homo sapiens. Nature of the test: To identify inhibition of the IFN signalling (Jak-Stat) pathway via expression of an eGFP reporter gene under the control of an IFN-stimulated response element (ISRE) containing MxA promoter. It counts as functional. As to conditions: 30 µM. (In general: In a reporter assay the amount or activity of a reporter protein is the signal.)

Test [7] addresses T4, Tyrosyl-tRNA synthetase, putative (Trypanosoma cruzi (strain CL Brener)) (UniProt Q4DSP6).
T4 sequence (whole entry): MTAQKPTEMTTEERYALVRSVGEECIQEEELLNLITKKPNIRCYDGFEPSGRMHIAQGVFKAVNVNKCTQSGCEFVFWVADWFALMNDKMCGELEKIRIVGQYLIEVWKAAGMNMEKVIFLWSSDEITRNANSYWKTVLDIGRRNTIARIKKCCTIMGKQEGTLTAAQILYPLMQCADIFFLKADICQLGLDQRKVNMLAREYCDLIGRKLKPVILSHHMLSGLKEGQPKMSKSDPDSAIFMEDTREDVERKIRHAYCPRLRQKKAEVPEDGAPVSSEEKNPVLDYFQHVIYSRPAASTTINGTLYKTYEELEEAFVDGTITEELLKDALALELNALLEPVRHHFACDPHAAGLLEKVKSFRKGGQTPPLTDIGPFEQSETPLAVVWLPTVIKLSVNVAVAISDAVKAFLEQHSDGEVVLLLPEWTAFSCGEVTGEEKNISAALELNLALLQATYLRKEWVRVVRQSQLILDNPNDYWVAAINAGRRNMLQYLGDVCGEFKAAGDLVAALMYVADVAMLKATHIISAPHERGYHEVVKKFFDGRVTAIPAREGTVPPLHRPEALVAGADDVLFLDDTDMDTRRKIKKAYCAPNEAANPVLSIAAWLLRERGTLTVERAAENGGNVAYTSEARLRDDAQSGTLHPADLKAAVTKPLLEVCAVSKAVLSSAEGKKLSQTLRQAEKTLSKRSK
Nature of the test: Trypanosoma cruzi tyrosyl tRNA synthetase (TcYRS) _High Tyrosine SOP. Note: in the data most compounds retested in dose-response had high values. The test is classed as functional. To be noted: 30 µM.

Test [8] deals with T4, Tyrosyl-tRNA synthetase, putative (Trypanosoma cruzi (strain CL Brener)). Nature of the test: Trypanosoma cruzi tyrosyl tRNA synthetase (TcYRS) SOP. The test is classed as functional. As to conditions: 30 µM.
For test [9], the target named is Chromo domain-containing protein 1 (Saccharomyces cerevisiae (strain ATCC 204508 / S288c) (Baker's yeast)) (UniProt P32657). Nature of the test: ScCHD-1 Enzyme Inhibition Assay. Note: in the data most compounds retested in dose-response had high values. As to conditions: 30 µM. The test is classed as functional.

For some assays here: Measured potencies and affinities stand elsewhere.

Chain of Sialic acid-binding Ig-like lectin 9 (Homo sapiens) (Q9Y336 whole entry): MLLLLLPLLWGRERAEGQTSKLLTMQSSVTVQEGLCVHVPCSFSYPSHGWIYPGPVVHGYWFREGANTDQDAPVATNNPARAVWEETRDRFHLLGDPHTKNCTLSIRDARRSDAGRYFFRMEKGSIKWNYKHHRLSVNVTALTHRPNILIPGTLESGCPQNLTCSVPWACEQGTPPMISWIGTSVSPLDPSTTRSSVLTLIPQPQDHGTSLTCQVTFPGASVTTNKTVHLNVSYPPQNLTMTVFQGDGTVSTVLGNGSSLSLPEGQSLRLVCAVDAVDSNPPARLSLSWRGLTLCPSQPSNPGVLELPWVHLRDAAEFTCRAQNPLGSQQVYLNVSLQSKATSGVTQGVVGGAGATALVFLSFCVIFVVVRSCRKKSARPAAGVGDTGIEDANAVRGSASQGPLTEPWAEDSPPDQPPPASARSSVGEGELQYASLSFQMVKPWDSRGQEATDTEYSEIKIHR
Chain of Chromo domain-containing protein 1 (Saccharomyces cerevisiae (strain ATCC 204508 / S288c) (Baker's yeast)) (P32657 whole entry, the tested form may be a part): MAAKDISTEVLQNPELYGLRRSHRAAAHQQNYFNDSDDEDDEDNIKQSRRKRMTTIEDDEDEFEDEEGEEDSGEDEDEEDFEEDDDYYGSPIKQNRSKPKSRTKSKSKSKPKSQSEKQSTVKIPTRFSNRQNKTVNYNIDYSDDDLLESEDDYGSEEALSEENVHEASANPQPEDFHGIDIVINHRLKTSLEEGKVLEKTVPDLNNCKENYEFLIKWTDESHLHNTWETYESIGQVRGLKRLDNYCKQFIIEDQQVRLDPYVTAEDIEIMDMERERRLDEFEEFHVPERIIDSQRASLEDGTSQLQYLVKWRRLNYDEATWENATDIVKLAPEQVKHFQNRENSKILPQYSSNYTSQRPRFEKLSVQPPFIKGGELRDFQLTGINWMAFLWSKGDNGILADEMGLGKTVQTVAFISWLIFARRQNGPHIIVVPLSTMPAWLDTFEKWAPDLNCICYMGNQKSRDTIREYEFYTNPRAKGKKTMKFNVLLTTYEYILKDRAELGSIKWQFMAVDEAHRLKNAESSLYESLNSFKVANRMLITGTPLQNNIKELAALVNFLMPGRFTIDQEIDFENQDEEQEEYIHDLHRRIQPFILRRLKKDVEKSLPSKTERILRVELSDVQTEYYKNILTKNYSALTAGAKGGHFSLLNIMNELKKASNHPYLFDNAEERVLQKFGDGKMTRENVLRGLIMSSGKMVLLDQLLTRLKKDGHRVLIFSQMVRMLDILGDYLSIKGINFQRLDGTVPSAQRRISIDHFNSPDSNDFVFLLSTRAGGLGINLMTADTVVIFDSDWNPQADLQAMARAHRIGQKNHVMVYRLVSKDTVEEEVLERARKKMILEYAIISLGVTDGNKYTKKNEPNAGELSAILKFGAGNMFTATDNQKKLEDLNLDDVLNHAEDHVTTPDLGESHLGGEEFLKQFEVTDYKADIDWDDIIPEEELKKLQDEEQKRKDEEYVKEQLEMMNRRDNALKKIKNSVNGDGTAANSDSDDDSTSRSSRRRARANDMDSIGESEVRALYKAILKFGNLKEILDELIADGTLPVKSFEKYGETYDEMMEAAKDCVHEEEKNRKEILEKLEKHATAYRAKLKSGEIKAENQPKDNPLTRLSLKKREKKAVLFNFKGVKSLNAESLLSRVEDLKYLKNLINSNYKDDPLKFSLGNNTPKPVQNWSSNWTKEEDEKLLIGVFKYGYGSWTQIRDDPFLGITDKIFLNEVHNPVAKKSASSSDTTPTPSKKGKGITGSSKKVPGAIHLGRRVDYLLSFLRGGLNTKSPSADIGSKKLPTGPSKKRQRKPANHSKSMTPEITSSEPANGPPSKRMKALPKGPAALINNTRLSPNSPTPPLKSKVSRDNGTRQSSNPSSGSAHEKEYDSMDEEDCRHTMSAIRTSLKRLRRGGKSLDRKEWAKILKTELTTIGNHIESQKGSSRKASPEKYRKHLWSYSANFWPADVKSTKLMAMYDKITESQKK
Chain of Protein translocase subunit SecA (Escherichia coli (strain K12)) (P10408 whole entry): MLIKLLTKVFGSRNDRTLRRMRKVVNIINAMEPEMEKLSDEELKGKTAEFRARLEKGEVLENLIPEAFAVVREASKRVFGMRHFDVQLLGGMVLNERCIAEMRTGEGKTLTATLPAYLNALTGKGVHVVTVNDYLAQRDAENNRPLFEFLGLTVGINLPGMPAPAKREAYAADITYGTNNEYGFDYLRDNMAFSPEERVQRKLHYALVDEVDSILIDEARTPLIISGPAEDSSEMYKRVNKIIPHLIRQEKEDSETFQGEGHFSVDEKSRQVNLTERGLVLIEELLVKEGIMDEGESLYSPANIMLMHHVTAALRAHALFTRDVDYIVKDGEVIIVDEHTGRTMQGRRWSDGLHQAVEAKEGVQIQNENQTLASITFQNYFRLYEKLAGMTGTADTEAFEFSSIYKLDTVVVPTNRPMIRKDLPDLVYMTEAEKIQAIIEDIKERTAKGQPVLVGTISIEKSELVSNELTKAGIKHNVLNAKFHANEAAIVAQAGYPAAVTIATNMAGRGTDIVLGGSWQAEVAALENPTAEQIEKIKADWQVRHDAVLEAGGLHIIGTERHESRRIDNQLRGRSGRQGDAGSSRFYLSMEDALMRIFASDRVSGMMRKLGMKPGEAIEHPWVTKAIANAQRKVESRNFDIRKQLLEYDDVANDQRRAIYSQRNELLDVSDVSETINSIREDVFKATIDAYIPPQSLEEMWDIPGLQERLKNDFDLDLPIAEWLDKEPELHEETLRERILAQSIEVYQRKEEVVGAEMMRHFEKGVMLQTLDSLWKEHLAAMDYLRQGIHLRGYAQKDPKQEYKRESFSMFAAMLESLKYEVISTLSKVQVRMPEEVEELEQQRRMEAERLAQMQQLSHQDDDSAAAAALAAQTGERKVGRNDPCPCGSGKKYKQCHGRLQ

Regarding `COc1ncccc1C(=O)N1CCC(c2nnc(C3CC3)o2)CC1`, the Percent Effect in test [1] was -1.83%; in test [2] it was 10.4%; in [3], 11.3%; in test [4], 3.07%; in the test with Trypanosoma cruzi, -5.82%; in test [5], 16.1%. The Percent Effect was 9.75% in test [6]; -6.69% in the test listed under Homo sapiens; 4.23% in test [7]; 11.5% in test [8]; -9.2% in test [9].
As to `CCc1ncnc2c1CCN(C(=O)Cc1ccccn1)CC2`, the Percent Effect is -1.33% in [1]; 4% in [2]; -1.05% in [3]; 1.52% in test [4]; -0.786% in the test with Trypanosoma cruzi; -9.33% in test [5]. The Percent Effect in [6] is 11.8%; in the test listed under Homo sapiens, 12.9%; in [7], 1.06%; in test [8], -5.13%; in test [9] it was -2.69%.
As to `CCN1C[C@H]2CCN(C(C)=O)CC[C@H]2S1(=O)=O`, the Percent Effect is -0.139% in test [1]; 9.33% in [2]; -6.04% in test [3]; -0.534% in [4]; -5.7% in the test on Trypanosoma cruzi; -5.81% in test [5]. The Percent Effect in [6] is 19.6%; in the test filed under Homo sapiens it was 1.4%; in [7], 0%; in test [8], 5.13%; in [9] it was -7.45%.
In the case of `CC1(C(=O)N2CCOCC2)CN(Cc2ccccn2)CCO1` (stereo not given), the Percent Effect is -7.59% in test [1]; 1.35% in [2]; -5.87% in test [3]; -5.46% in test [4]; -4.35% in the test with Trypanosoma cruzi; -5.8% in test [5]. Besides, the Percent Effect is 9.52% in [6]; 24.2% in the test listed under Homo sapiens; 1.07% in test [7]; -3.9% in [8]; 6.62% in [9].
`CC(C)S(=O)(=O)NCC1CCCN(C(=O)c2ccc3c(c2)OCCO3)C1` (stereo not given): the Percent Effect was -6.68% in test [1]; 5.48% in test [2]; 3.11% in [3]; -9.4% in test [4]; 0.196% in the test on Trypanosoma cruzi; 0% in test [5]. Further, the Percent Effect is 7.81% in test [6]; 5.65% in the test listed under Homo sapiens; -1.07% in [7]; 5% in test [8]; -3.79% in [9].
For `CNCC(=O)N1CCCC(c2nccnc2Oc2cccc(F)c2)C1` (stereo not given), the Percent Effect in test [1] was -7.42%; in test [2], 10.7%; in test [3], 10%; in [4], -1.6%; in the test on Trypanosoma cruzi it was -3.74%; in test [5], -3.03%. Moreover, the Percent Effect was 9.25% in [6]; 11.8% in the test filed under Homo sapiens; 3.19% in test [7]; 3.85% in test [8]; -4.73% in test [9].
For `CN(Cc1cn2c(n1)CN(c1ncc(F)cn1)CC2)Cc1ccco1`, the Percent Effect in test [1] was -3.08%; in test [2] it was 13.3%; in [3] it was -4.28%; in test [4], -1.26%; in the test on Trypanosoma cruzi it was 0.197%; in test [5] it was 4.89%. Besides, the Percent Effect is 20.7% in test [6]; 1.67% in the test listed under Homo sapiens; 9.57% in test [7]; 21.8% in test [8]; -5.99% in test [9].
Turning to `CCN(CC1CN(CCc2ccccn2)CCO1)c1cccnn1` (stereo not given), the Percent Effect was -2.15% in [1]; 0% in test [2]; -5.23% in test [3]; -0.0186% in test [4]; 4.77% in the test with Trypanosoma cruzi; 3.12% in test [5]. The Percent Effect is 14.7% in test [6]; -14.7% in the test listed under Homo sapiens; 0.546% in test [7]; 1.24% in test [8]; 2.6% in [9].
With `Cc1nnc(NC(=O)NCc2cc(F)cc(F)c2)s1`, the Percent Effect in [1] was -1.16%; in test [2], 21.1%; in test [3] it was -3.09%; in [4] it was -15.6%; in the test on Trypanosoma cruzi it was -9.43%; in test [5] it was 5.75%. Besides, the Percent Effect in test [6] was 10.7%; in the test filed under Homo sapiens it was 13.5%; in test [7] it was 4.43%; in [8], 13.6%; in test [9], -3.4%.
Regarding `O=c1oc(-c2cccs2)nn1CC(O)c1ccccc1` (stereo not given), the Percent Effect is -3.18% in test [1]; 8% in [2]; -5.55% in test [3]; 2.71% in test [4]; 0.292% in the test with Trypanosoma cruzi; -27.6% in [5]. Moreover, the Percent Effect is 5.58% in test [6]; 7.94% in the test filed under Homo sapiens; 10.4% in test [7]; 16.1% in test [8]; -4.32% in [9].
